# Measurements taken from PubChem BioAssay.
# Active and inactive are the calls of the source. Unless noted, how the calls were made is not given here.
# Key:
# [1] = system: Wnt5a (protein binding on small-molecule microarray); test: Wnt5a binders on small-molecule microarray, primary screen, biophysical, 635/667 nm fluorescence (AID 1142); conditions: 635 nm fluorescence, higher = more signal;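 further: fluorescence read at 667 nm with signal to noise per printed feature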
# [2] = cell viability in Huh7 cells, primary screen, cytotoxicity control for HCV replication inhibitor project, CellTiter-Glo luminescence, basal, 48 h (AID 1143); conditions: Huh7 HCV replicon, higher = more signal, called active from +8 up or from −8 down;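 further: Huh7 hepatoma cells carrying a hepatitis C replication reporter with no stimulus; test concentration not given here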
# [3] = P. aeruginosa biofilm formation inhibitors, primary screen, PAO1 strain, BacTiter-Glo luminescence, LB-PBS (AID 1144); conditions: 12 h, higher = more signal
# [4] = CREB reporter modulators without forskolin, primary screen, cell-based, PC12, CRE-LacZ reporter, unstimulated (AID 1145); conditions: no forskolin, luminescence, 4.5 h, higher = more signal, called active from +8 up or from −8 down
# [5] = CREB reporter modulators under forskolin, primary screen, cell-based, PC12, CRE-LacZ reporter, forskolin-stimulated (AID 1146); conditions: luminescence, 4.5 h, higher = more signal, called active from +8 up or from −8 down;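 further: PC12 cells with 6xCRE LacZ reporter stimulated by forskolin 10 µM; beta-galactosidase reporter signal reflecting CREB driven transcription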
# [6] = target: Streptavidin (Streptomyces avidinii) (UniProt P22629); test: streptavidin binders on small-molecule microarray, primary screen, artefact control for SMM compound annotation, biophysical, 635/667 nm fluorescence (AID 1147); conditions: streptavidin binding, higher = more signal;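 further: signal reflects streptavidin binding to arrayed compounds as a control protein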
# Sequence of Streptavidin (Streptomyces avidinii) (P22629 whole entry, looked up): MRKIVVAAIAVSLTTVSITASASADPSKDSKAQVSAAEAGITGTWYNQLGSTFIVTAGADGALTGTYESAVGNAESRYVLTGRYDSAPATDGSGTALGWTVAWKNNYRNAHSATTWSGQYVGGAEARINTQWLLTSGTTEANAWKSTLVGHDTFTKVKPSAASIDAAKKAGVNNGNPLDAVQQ
# [7] = small-molecule binders of probe aInhba, primary screen, biochemical, small-molecule microarray, 635/667 nm fluorescence (AID 1148); conditions: higher = more signal;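 further: score merges 667nm spot fluorescence with signal-to-noise for antibody binding to printed compounds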
# Torsin-1A (Homo sapiens) [8] = target: Torsin-1A (Homo sapiens) (UniProt O14656); test: torsin A binders from cell lysate, primary screen, small-molecule microarray, wild-type, 635/667 nm (AID 1149); conditions: COS7 hTOR1A-WT lysate, 635 nm fluorescence, higher = more signal
# Sequence of Torsin-1A (Homo sapiens) (O14656 whole entry, looked up): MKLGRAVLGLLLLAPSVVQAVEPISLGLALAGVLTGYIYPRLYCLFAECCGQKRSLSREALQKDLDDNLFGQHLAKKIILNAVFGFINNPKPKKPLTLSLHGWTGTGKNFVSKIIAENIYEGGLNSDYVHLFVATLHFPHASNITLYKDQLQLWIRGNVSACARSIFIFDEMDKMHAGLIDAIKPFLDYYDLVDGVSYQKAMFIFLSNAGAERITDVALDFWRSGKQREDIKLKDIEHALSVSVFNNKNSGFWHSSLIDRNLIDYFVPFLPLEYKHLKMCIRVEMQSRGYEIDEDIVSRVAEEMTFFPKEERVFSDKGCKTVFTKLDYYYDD
# Torsin-1A (Homo sapiens) [9] = target: Torsin-1A (Homo sapiens) (UniProt O14656); test: small-molecule binders of mutant TOR1A in lysate, primary screen, cell lysate, small-molecule microarray, COS7 lysate, 635/667 nm fluorescence (AID 1150); conditions: COS7 hTOR1A mutant lysate, 635 nm fluorescence, higher = more signal;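 further: score pools 667 nm emission and signal to noise measuring lysate protein binding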
# [10] = system: Sonic hedgehog protein (Shh); test: small-molecule binders of Shh protein, primary screen, biochemical, small-molecule microarray, 635/667 nm fluorescence (AID 1151); conditions: small-molecule microarray binding, 635 nm fluorescence; higher = more signal;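 further: Shh protein binding to compounds spotted on small-molecule microarray slides; score combines spot fluorescence intensity with signal-to-noise across triplicate slides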
# [11] = E. coli DRC41 culture turbidity changes, primary screen, E. coli filamentation inducer project, strain DRC41, OD650, 48 h (AID 1152);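 further: E. coli MC1000 strain DRC41 lacking acrAB efflux pump and sulA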; conditions: E. coli DRC41 (acrAB sulA), higher = more signal, called active from +8 up or from −8 down
# [12] = small-molecule binders of probe aLefty1, primary screen, biochemical, small-molecule microarray, 635/667 nm fluorescence (AID 1153); conditions: higher = more signal;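 further: score merges spot fluorescence with signal-to-noise ratio from the scanned slide images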
# [13] = PSAC antagonists in infected red cells, primary screen, cell-based, P. falciparum Indochina, OD700, 1 h (AID 1154); conditions: P. falciparum Indochina infected RBC osmotic lysis, higher = more signal, called active from +8 up or from −8 down
# [14] = PSAC antagonists in infected red cells, primary screen, cell-based, P. falciparum Indochina, OD700, 2 h (AID 1155);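 further: lysis reports solute entry through the parasite surface anion channel PSAC; channel blockers reduce lysis of infected cells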; conditions: P. falciparum Indochina infected erythrocytes, osmotic lysis OD700; higher = more signal, called active from +8 up or from −8 down
# [15] = osmotic lysis modulators in infected erythrocytes, primary screen, PSAC antagonist project, cell-based, P. falciparum Indochina, OD700, 3 h (AID 1156); conditions: higher = more signal, called active from +8 up or from −8 down
# [16] = PSAC antagonists in infected red cells, primary screen, cell-based, P. falciparum Indochina, OD700, 18 h (AID 1157); conditions: P. falciparum Indochina infected erythrocytes, osmotic lysis OD700, 18 h; higher = more signal, called active from +8 up or from −8 down
# [17] = modulators of S6 phosphorylation in cells, primary screen, cell-based, A549, cytoblot, luminescence, serum-stimulated (AID 1158); conditions: A549 phospho-S6 cytoblot, 5 h, higher = more signal;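 further: serum-stimulated A549 lung adenocarcinoma cells; signal is phosphorylated S6 detected by cytoblot immunostaining with HRP secondary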
# [18] = target: NADPH oxidase 2 (Homo sapiens) (UniProt P04839); test: NOX2-dependent H2O2 signal modulators, primary screen, NOX inhibitor project, cell-based, HEK293-NOX2, PMA-stimulated, Amplex Red fluorescence (AID 1159); conditions: 45 min, higher = more signal, called active from +8 up or from −8 down; further: test concentration not given here
# Sequence of NADPH oxidase 2 (Homo sapiens) (P04839 whole entry, looked up): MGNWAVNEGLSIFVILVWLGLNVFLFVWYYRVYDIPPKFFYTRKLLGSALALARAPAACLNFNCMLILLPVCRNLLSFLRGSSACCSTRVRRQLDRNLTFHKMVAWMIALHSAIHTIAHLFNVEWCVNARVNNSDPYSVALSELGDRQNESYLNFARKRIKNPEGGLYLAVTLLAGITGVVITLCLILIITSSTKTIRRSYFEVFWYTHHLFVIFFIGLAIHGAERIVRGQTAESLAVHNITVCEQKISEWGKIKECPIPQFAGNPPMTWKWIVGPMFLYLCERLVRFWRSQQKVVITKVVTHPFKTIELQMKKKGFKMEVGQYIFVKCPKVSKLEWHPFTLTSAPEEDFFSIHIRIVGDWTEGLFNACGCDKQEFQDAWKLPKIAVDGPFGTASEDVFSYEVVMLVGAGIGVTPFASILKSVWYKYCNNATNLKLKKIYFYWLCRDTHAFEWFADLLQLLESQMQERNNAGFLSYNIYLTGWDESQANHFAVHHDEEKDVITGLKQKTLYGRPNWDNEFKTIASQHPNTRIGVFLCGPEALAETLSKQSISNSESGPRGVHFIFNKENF
# [19] = target: NADPH oxidase 4 (Homo sapiens) (UniProt Q9NPH5); test: NOX4-dependent H2O2 signal modulators, primary screen, NOX inhibitor project, cell-based, HEK293-NOX4, tetracycline-induced, Amplex Red fluorescence (AID 1160); conditions: 45 min, higher = more signal, called active from +8 up or from −8 down
# Sequence of NADPH oxidase 4 (Homo sapiens) (Q9NPH5 whole entry, looked up): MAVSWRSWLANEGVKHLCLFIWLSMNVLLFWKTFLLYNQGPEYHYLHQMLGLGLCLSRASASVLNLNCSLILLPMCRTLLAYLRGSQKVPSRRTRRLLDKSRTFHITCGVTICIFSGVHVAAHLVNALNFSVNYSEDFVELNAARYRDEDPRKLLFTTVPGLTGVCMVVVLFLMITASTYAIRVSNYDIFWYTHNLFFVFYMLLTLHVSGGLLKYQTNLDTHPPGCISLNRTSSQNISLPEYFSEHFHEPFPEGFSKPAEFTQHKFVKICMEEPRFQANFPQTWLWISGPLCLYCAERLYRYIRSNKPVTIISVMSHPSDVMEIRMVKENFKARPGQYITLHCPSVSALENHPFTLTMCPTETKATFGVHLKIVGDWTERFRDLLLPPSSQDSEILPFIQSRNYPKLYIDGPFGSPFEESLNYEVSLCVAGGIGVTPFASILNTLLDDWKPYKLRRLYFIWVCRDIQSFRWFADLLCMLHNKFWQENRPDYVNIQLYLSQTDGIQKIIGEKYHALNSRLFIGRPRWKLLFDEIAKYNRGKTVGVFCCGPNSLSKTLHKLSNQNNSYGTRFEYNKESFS
# [20] = target: NADPH oxidase 5 (Homo sapiens) (UniProt Q96PH1); test: NOX5-dependent H2O2 signal modulators, primary screen, NOX inhibitor project, cell-based, HEK293-NOX5, Amplex Red fluorescence (AID 1161); conditions: HEK293-NOX5, ionomycin, 45 min, higher = more signal
# Sequence of NADPH oxidase 5 (Homo sapiens) (Q96PH1 whole entry, looked up): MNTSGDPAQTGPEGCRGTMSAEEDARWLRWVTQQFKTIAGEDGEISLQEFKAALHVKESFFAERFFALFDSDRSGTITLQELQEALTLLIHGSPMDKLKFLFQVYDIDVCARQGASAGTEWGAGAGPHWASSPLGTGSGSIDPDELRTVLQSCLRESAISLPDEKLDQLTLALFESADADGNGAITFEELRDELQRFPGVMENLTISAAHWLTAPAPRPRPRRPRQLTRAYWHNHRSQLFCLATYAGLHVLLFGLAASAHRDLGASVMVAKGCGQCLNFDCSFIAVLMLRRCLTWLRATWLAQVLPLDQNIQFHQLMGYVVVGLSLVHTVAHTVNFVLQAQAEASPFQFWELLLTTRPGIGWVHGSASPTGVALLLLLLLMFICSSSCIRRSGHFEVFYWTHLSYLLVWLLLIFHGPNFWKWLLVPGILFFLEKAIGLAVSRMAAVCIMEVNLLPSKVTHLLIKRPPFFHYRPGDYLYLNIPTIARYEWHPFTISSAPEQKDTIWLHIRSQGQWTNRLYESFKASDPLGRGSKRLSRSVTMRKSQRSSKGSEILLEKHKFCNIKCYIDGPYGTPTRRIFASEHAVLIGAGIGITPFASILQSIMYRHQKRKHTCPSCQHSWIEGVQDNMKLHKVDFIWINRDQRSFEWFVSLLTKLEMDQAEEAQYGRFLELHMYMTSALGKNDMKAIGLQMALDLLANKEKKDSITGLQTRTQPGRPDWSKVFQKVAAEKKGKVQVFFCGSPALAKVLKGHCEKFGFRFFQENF
SMILES,composite z-score [1],z-score [2],z-score [3],z-score [4],z-score [5],composite z-score [6],composite z-score [7],composite z-score (Torsin-1A (Homo sapiens) [8]),composite z-score (Torsin-1A (Homo sapiens) [9]),composite z-score [10],z-score [11],composite z-score [12],z-score [13],z-score [14],z-score [15],z-score [16],z-score [17],z-score [18],z-score [19],z-score [20]
CC(C)(C)OC(=O)CC[C@]12N=C(c3ccc(OCCCO)cc3)O[C@H]1c1ccccc1N(CCS(=O)(=O)c1ccccc1)C2=O,0.628,-2.91 (inactive),-0.556 (inactive),3.64 (inactive),-1.42 (inactive),0.579,0.0785,0.698,0.811,1.2,-1.59 (inactive),0.447,32.2 (active),28.5 (active),4.08 (inactive),8.71 (active),-0.321,-0.859 (inactive),1.12 (inactive),-1.06
C=C(CCCC)C(=O)CC[C@@H](OC(=O)c1cccnc1)c1ccc(CO)o1,0.314,-0.0785 (inactive),-0.0897 (inactive),2.41 (inactive),0.783 (inactive),1.05,-0.0774,0.984,1.74,2.04,-0.367 (inactive),-0.289,3.22 (inactive),0.449 (inactive),0.873 (inactive),0.258 (inactive),0.264,0.341 (inactive),-0.942 (inactive),-1.04
CCOC(=O)C[C@H]1[C@H](OC(=O)c2cc3ccccc3oc2=O)[C@@H](NC(=O)Cc2ccc(OC)cc2)c2cc(OCCCO)ccc2N1C(=O)c1ccccc1,0.0687,-3.21 (inactive),-0.797 (inactive),4.1 (inactive),-0.27 (inactive),0.308,0.0713,0.388,0.804,0.189,0.386 (inactive),0.0942,0.743 (inactive),-1.44 (inactive),0.776 (inactive),-2.76 (inactive),1.03,-0.569 (inactive),-0.523 (inactive),-0.286
Cc1ccc(S[C@]2(C(=O)NCCN3CCOCC3)CC(=O)N(Cc3ccccc3)[C@@H]2c2ccc(CO)cc2I)cc1,0.0376,-5.17 (inactive),-0.779 (inactive),-0.114 (inactive),1.8 (inactive),-0.755,-0.0719,-1.46,0.59,-0.685,0.434 (inactive),0.0752,8.54 (active),0.37 (inactive),1.13 (inactive),-1.19 (inactive),2.42,1.99 (inactive),-2.89 (inactive),0.422
COCCOC(=O)N1C(=O)[C@@]2(c3cc(C#CCCO)ccc31)[C@H](c1ccc(OCCO)cc1)N1[C@H](c3ccccc3)[C@H](c3ccccc3)OC(=O)[C@H]1[C@@H]2C(=O)N1CCN(c2ncccn2)CC1,-0.0738,-0.361 (inactive),0.97 (inactive),0.334 (inactive),0.653 (inactive),0.782,0.0947,0.546,0.28,1.43,-0.304 (inactive),0.372,5.15 (inactive),1.58 (inactive),-0.325 (inactive),0.411 (inactive),-0.113,1.89 (inactive),0.925 (inactive),1.32
CN1C(=O)C2C=CC(C(O)c3cccs3)N(Nc3ccccc3)C2C1=O (stereo not given),0.455,0.593 (inactive),-0.0101 (inactive),0.426 (inactive),0.711 (inactive),0.389,0.406,0.757,0.738,0.251,-1.6 (inactive),0.206,-0.203 (inactive),0.65 (inactive),-0.109 (inactive),0.731 (inactive),-1.19,-2 (inactive),-4.89 (inactive),-3.11
O=C1OCCC/C=C\[C@H]2OC34C=CCN(Cc5ccccc5)C(=O)[C@H]3N(CCCCCCO)C(=O)[C@@H]4C12 (stereo not given in full),-0.489,0.233 (inactive),-1.14 (inactive),1.01 (inactive),0.0851 (inactive),-0.821,-0.147,-0.309,1.9,-0.693,1.19 (inactive),-0.0576,2.96 (inactive),0.141 (inactive),0.59 (inactive),0.524 (inactive),0.0169,1.12 (inactive),0.279 (inactive),1.88
CC(=O)NCCCC[C@@H]1NC(=O)[C@@H]2C[C@H](C(=O)NCCCCN(C)C)[C@H](c3cccc(OCCO)c3)N2C1=O,-0.0339,0.344 (inactive),-0.269 (inactive),0.0043 (inactive),-0.874 (inactive),-0.451,-0.154,-1.28,0.0889,1.04,0.522 (inactive),-0.243,0.628 (inactive),0.0655 (inactive),-0.0825 (inactive),0.105 (inactive),-0.326,-0.0869 (inactive),-0.115 (inactive),-0.205
COCCCN1C(=O)[C@@]2(Cc3ccccc31)c1ccccc1C(=O)N(Cc1ccccc1C(F)(F)F)[C@H]2c1ccc(CO)cc1,0.16,0.287 (inactive),-0.169 (inactive),-0.581 (inactive),0.255 (inactive),0.147,0.331,-0.0888,-0.0875,0.498,-0.125 (inactive),-0.208,0.512 (inactive),0.635 (inactive),-0.101 (inactive),0.427 (inactive),0.0136,-0.767 (inactive),-0.607 (inactive),0.77
